Results taken from PubChem BioAssay (NCI).
Compounds without any hit were thinned out: in the full panel of roughly 83,000, 20% have a hit.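 Compound tested at a single concentration for 48 hours in 96-well plates; a percent growth value below 10 was scored as active.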 A number with no mark means an inactive call. Activity calls are given as the source filed them.

These compounds were tested on SNB-75 CNS (assay: NCI-60 one-dose screen, 48 h (100 = growth as untreated, 0 = no growth, -100 = all killed)). Details: 10 µM unless noted.
`CCCCCCNC(=O)Oc1ccc(/C(=C(/C)Cc2ccc(OC)cc2)c2ccc(OCCN3CCCCC3)cc2)cc1` showed a growth of 66.7%. Work on `COc1cc(/C=C/C(=O)/C=C(/C=C/c2ccc(OC(C)=O)c(OC)c2)OB(F)F)ccc1OC(C)=O` yielded a growth of 53%. Compound `O=C(CCC(=O)N(CCO)CCO)N(CCO)CCO` has a growth of 94%. `O=C(O)c1ccc(Br)nc1` was tested, and the growth was 81.7%. In the case of `COc1ccc2c(c1)/C(=C1/S/C(=N/c3nnc(C)s3)NC1=O)C(=O)N2Cc1ccc(Br)cc1`, the growth is reported as 45.7%. `COc1ccc(C2=C/C(=C\c3ccc(Cl)cc3)C(=O)NN2C(=S)NN)cc1` showed a growth of 61.2%. For `CCC(C)(C)c1ccc(OCCCCCCN2CCN(c3ccc(C)c(Cl)c3)CC2)cc1`, the growth was 92.2%. Compound `COC1=C(OC)C(=O)c2ccccc2C1=O` has a growth of 72.7%. Work on `CCOC1=C(Cl)C(=O)C(OCC)=C(Cl)C1=O` yielded a growth of 93.3%. In the case of `CCS(=O)(=O)OCCO[C@H]1Cc2cc3ccc(=O)oc3cc2OC1(C)C`, the growth is reported as 101%. `O=CN/N=C/c1ccc(Cl)c([N+](=O)[O-])c1` was tested, and the growth was 62.2%. For `CCN(CC)CCCNc1c2ccc(Cl)cc2nc2ccc(OC)cc12`, the growth was -44.9% (active). In the case of `COc1ccc(-c2nc(SCC(C)C)nc(Nc3ccc(C)cc3)c2C#N)cc1`, the growth is reported as 60.6%. In the case of `CC(=O)OC1/C=C\CC/C=C\C1` (stereo not given), the growth is reported as 82.6%. For `CCCCCCC(C)N(CC(C)(C)O)C(=O)c1ccc([N+](=O)[O-])cc1` (stereo not given), the growth was 97.3%. Compound `CC(=O)Nc1nc(C)c(C(=O)NNC(=O)Nc2ccccc2)s1` has a growth of 98.4%. `COC(=O)C(C)[C@H]1CC[C@@H]2[C@]1(C)CC=C1[C@]23C=C[C@]2(C[C@@H](OC(C)=O)CC[C@]12C)C(C(=O)OC)C3C(=O)OC` (stereo not given in full) gave a growth of 98.5%. With `CC/C(=N\Nc1nc2ccccc2n1C)c1ccccn1` the growth was 19.5%. Work on `COc1ccc(Cn2cc3c(c2-c2ccc(O)cc2)CCc2cnoc2-3)cc1` yielded a growth of 19.1%. With `COc1ccc2c(c1)/C(=C/c1c(-c3cc(OC)c(OC)c(OC)c3)nc3sccn13)C(=O)N2` the growth was 78.3%. In the case of `O=C(N/N=C\c1ccc(Cl)cc1)C(=O)N/N=C\c1ccc(Cl)cc1`, the growth is reported as 88.3%. For `c1ccc2[nH]c(-c3ccc(OCCCCCOc4ccc(-c5nc6ccccc6[nH]5)cc4)cc3)nc2c1`, the growth was -4.77% (active). With `O=C1Nc2c(c(=O)n(-c3ccccc3)c3ccccc23)C(c2ccc(Cl)cc2)N1` (stereo not given) the growth was 80.7%. `CN1CCN(Cc2ccc(NC(=O)c3cncc(C#Cc4c(N)ncc5ccc(F)cc45)c3)cc2C(F)(F)F)CC1` was tested, and the growth was 15.5%. For `CCCCN(CCCC)c1ccc(C(=O)O)cc1`, the growth was 83.2%. With `CNc1ccc(Nc2ccc(S(=O)(=O)O)cc2)c2c1C(=O)c1ccccc1C2=O` the growth was 101%. With `c1cc(C2CCCCC2)ccc1OCCCCCCN1CCNCC1` the growth was 31.2%. `O=C(O)c1occ(Cl)c1Cl` gave a growth of 99.2%. Work on `COc1cc(-c2nn(-c3ccc(NC(=O)Nc4ccc(Cl)c(Cl)c4)cc3)cc2-c2ccncc2)ccc1Cl` yielded a growth of 25%. In the case of `CN1CCN(Cc2ccc(NC(=O)c3ccc(C#Cc4c(N)ncc5ccc(F)cc45)cc3)cc2C(F)(F)F)CC1`, the growth is reported as -15.1% (active). `C#CCCCCCCC[C@@H]1OC(=O)[C@H]([C@@H](C)CC)NC(=O)[C@H]([C@@H](C)CC)NC(=O)CC(=O)[C@@H]1C` was tested, and the growth was 76.1%. Work on `c1ccc(C(=NNc2nc3ccccc3o2)c2ccccn2)nc1` yielded a growth of 31.7%. `CC(C)OC(=O)c1ccc2n1CCCc1cnc(Nc3ccccc3)nc1-2` was tested, and the growth was 98.6%. Work on `COc1ccc(-c2nc(N)n(C(=S)Nc3ccccc3)n2)cc1` yielded a growth of 70%. `COc1ccc(C(=O)CN2C(=O)NC(c3ccccc3)(c3ccccc3)C2=O)cc1` showed a growth of 86.7%. `CC(=O)CC(=O)OC/C=C(/C)CCC=C(C)C` gave a growth of 105%. In the case of `COc1cc(N)c2nccc(C)c2c1OC`, the growth is reported as 103%. Work on `CCn1cc(C(=O)O)c(=O)c2cc(F)c(N3CCN(S(=O)(=O)c4ccc(Cl)cc4)CC3)cc21` yielded a growth of 41.8%. With `Nc1ccc(N=Nc2ccccc2)c2cc(S(=O)(=O)O)ccc12` the growth was 82.5%. In the case of `O=C(O)CS(=O)c1ccc(Cl)cc1` (stereo not given), the growth is reported as 103%.

The compounds below were run on SNB-19 CNS in the same assay as above. Details: 10 µM unless noted.
For `CCCCCCNC(=O)Oc1ccc(/C(=C(/C)Cc2ccc(OC)cc2)c2ccc(OCCN3CCCCC3)cc2)cc1`, the growth was 86.3%. For `COc1cc(/C=C/C(=O)/C=C(/C=C/c2ccc(OC(C)=O)c(OC)c2)OB(F)F)ccc1OC(C)=O`, the growth was 69.4%. `O=C(CCC(=O)N(CCO)CCO)N(CCO)CCO` was tested, and the growth was 108%. Compound `O=C(O)c1ccc(Br)nc1` has a growth of 95.3%. `COc1ccc2c(c1)/C(=C1/S/C(=N/c3nnc(C)s3)NC1=O)C(=O)N2Cc1ccc(Br)cc1` was tested, and the growth was 24.7%. For `COc1ccc(C2=C/C(=C\c3ccc(Cl)cc3)C(=O)NN2C(=S)NN)cc1`, the growth was 103%. With `CCC(C)(C)c1ccc(OCCCCCCN2CCN(c3ccc(C)c(Cl)c3)CC2)cc1` the growth was 103%. `COC1=C(OC)C(=O)c2ccccc2C1=O` was tested, and the growth was 102%. `CCOC1=C(Cl)C(=O)C(OCC)=C(Cl)C1=O` was tested, and the growth was 96.3%. Compound `CCS(=O)(=O)OCCO[C@H]1Cc2cc3ccc(=O)oc3cc2OC1(C)C` has a growth of 105%. `O=CN/N=C/c1ccc(Cl)c([N+](=O)[O-])c1` showed a growth of 32.5%. `CCN(CC)CCCNc1c2ccc(Cl)cc2nc2ccc(OC)cc12` was tested, and the growth was 10.2%. Compound `COc1ccc(-c2nc(SCC(C)C)nc(Nc3ccc(C)cc3)c2C#N)cc1` has a growth of 78.4%. In the case of `CC(=O)OC1/C=C\CC/C=C\C1` (stereo not given), the growth is reported as 100%. In the case of `CCCCCCC(C)N(CC(C)(C)O)C(=O)c1ccc([N+](=O)[O-])cc1` (stereo not given), the growth is reported as 95.4%. `CC(=O)Nc1nc(C)c(C(=O)NNC(=O)Nc2ccccc2)s1` gave a growth of 93.9%. With `COC(=O)C(C)[C@H]1CC[C@@H]2[C@]1(C)CC=C1[C@]23C=C[C@]2(C[C@@H](OC(C)=O)CC[C@]12C)C(C(=O)OC)C3C(=O)OC` (stereo not given in full) the growth was 95.9%. In the case of `CC/C(=N\Nc1nc2ccccc2n1C)c1ccccn1`, the growth is reported as 18.8%. `COc1ccc(Cn2cc3c(c2-c2ccc(O)cc2)CCc2cnoc2-3)cc1` showed a growth of 47.1%. In the case of `COc1ccc2c(c1)/C(=C/c1c(-c3cc(OC)c(OC)c(OC)c3)nc3sccn13)C(=O)N2`, the growth is reported as 97.1%. With `O=C(N/N=C\c1ccc(Cl)cc1)C(=O)N/N=C\c1ccc(Cl)cc1` the growth was 96%. In the case of `c1ccc2[nH]c(-c3ccc(OCCCCCOc4ccc(-c5nc6ccccc6[nH]5)cc4)cc3)nc2c1`, the growth is reported as 46%. `O=C1Nc2c(c(=O)n(-c3ccccc3)c3ccccc23)C(c2ccc(Cl)cc2)N1` (stereo not given) was tested, and the growth was 60.4%. In the case of `CN1CCN(Cc2ccc(NC(=O)c3cncc(C#Cc4c(N)ncc5ccc(F)cc45)c3)cc2C(F)(F)F)CC1`, the growth is reported as 74.3%. `CCCCN(CCCC)c1ccc(C(=O)O)cc1` gave a growth of 84.8%. With `CNc1ccc(Nc2ccc(S(=O)(=O)O)cc2)c2c1C(=O)c1ccccc1C2=O` the growth was 104%. Compound `c1cc(C2CCCCC2)ccc1OCCCCCCN1CCNCC1` has a growth of 57.6%. Work on `O=C(O)c1occ(Cl)c1Cl` yielded a growth of 109%. In the case of `COc1cc(-c2nn(-c3ccc(NC(=O)Nc4ccc(Cl)c(Cl)c4)cc3)cc2-c2ccncc2)ccc1Cl`, the growth is reported as 36.9%. `CN1CCN(Cc2ccc(NC(=O)c3ccc(C#Cc4c(N)ncc5ccc(F)cc45)cc3)cc2C(F)(F)F)CC1` was tested, and the growth was -91.8% (active). For `C#CCCCCCCC[C@@H]1OC(=O)[C@H]([C@@H](C)CC)NC(=O)[C@H]([C@@H](C)CC)NC(=O)CC(=O)[C@@H]1C`, the growth was 97.7%. `c1ccc(C(=NNc2nc3ccccc3o2)c2ccccn2)nc1` was tested, and the growth was 24.5%. `CC(C)OC(=O)c1ccc2n1CCCc1cnc(Nc3ccccc3)nc1-2` gave a growth of 89%. In the case of `COc1ccc(-c2nc(N)n(C(=S)Nc3ccccc3)n2)cc1`, the growth is reported as 99.5%. `COc1ccc(C(=O)CN2C(=O)NC(c3ccccc3)(c3ccccc3)C2=O)cc1` was tested, and the growth was 102%. `CC(=O)CC(=O)OC/C=C(/C)CCC=C(C)C` showed a growth of 107%. `COc1cc(N)c2nccc(C)c2c1OC` was tested, and the growth was 109%. Work on `CCn1cc(C(=O)O)c(=O)c2cc(F)c(N3CCN(S(=O)(=O)c4ccc(Cl)cc4)CC3)cc21` yielded a growth of 20.6%. `Nc1ccc(N=Nc2ccccc2)c2cc(S(=O)(=O)O)ccc12` was tested, and the growth was 101%. For `O=C(O)CS(=O)c1ccc(Cl)cc1` (stereo not given), the growth was 104%.
